Compound activity: PubChem BioAssay, National Center for Advancing Translational Sciences (NCATS)
S2 tox: reduces viability in counter-screen for ATXN expression inhibitors; Potency, µM (doses to about 56.7 µM), hits mostly cytotoxic; S2 cells (HEK-293 line with an ATXN2-luciferase reporter) viability, CellTiter-Fluor protease fluorescence, 24 h; 400,000 tested, 0.49% active; further: potency means the concentration at half of the fitted maximal effect; nearly all actives have a fitted effect of over 40% in size
HepG2 viability: kills HepG2 cells in TGF-b inhibitor counter-screen; Potency, µM (titrated, usually from 46.1 µM), without a hit: at the top dose activity change, negative = cytotoxicity, hits mostly cytotoxic; HepG2 CAGA-GFP viability, ATP luminescence, 18 h; AID 588856; 410,000 tested, 0.76% active; further: potency means the concentration at half of the fitted maximal effect
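HepG2 CAGA-GFP cells (1000/well, DMEM with 1% FBS) received compound, then TGF-beta at 500 pg/mL final, and were incubated 18 hours at 37 degrees C. Viability was read by CellTiter-Glo luminescence. Media-only wells were set as complete cell-killing and DMSO as no toxicity.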
ATXN2 expr inh: inhibitors of ATXN2 expression; 360,000 tested, 0.72% active; HEK-293 ATXN2-luciferase reporter, luminescence, 24 h; Potency, µM (top dose mostly 57 µM), without a hit: at the highest dose activity change, negative = inhibition, actives largely listed as inhibitors; further: potency means the concentration at half of the fitted maximal effect; on the % scale 0 is the no-effect control and ±100 the full control effect; nearly all actives have a fitted effect of over 55% in size
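qHTS (up to 57 uM final) was run with 24 h compound exposure of reporter cells at 37 °C. Each well was multiplexed: SteadyGlo luminescence measured ATXN2-luciferase expression after a fluorogenic Gly-Phe-AFC viability readout (25 uM final).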
Giardia killer: kills Giardia lamblia | 340,000 tested, 0.15% active | AID 540267 | activity change, % at 7.66 µM, hits read low | Giardia lamblia trophozoite viability; in the data active means activity change below about -80%; inconclusive means between about -30% and that limit;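 further: parasites exposed to compound for two days anaerobically before the ATP read; on the % scale 0 is the no-effect control and ±100 the full control effect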
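Giardia lamblia trophozoites (100 cells/well) were incubated with compounds for 48 h at 37 deg C under anaerobic conditions. Viability was read as ATP content by one-step luminescence after 15-30 min at room temperature.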
uPA generation: inhibitors of cell surface uPA generation; 330,000 tested, 0.31% active; Potency, µM (top dose mostly 38.3 µM), for the others: at the top dose activity change, negative = inhibition, usual class: inhibitors; cell surface uPA generation assay, qHTS; active means well fitted inhibition curve with a large enough effect; inconclusive means small, poorly fitted or top-dose-only effect; inactive means no such curve, though single readings can be large or run the other way; tested in mouse RAW 264.7 cells; further: potency means the concentration at half of the fitted maximal effect; on the % scale 0 is the no-effect control and ±100 the full control effect; nearly all actives have a fitted effect of over 55% in size
TGFb inhibitor: blocks TGF-b signaling. HepG2 CAGA-GFP TGF-b/SMAD3 reporter, GFP fluorescence, 18 h; TGF-beta stimulated, 500 pg/mL final. Potency, µM (series often up to 46.1 µM), for the others: at the highest dose activity, negative = inhibition, actives largely listed as inhibitors. 410,000 tested, 1.2% active. AID 588855; further: potency means the concentration at half of the fitted maximal effect; on the % scale 0 is the no-effect control and ±100 the full control effect; nearly all actives have a fitted effect of over 65% in size
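HEPG2 CAGA-GFP cells (1000/well, DMEM with 1% FBS) were pre-incubated 2 h at 37 degrees C, given compound by pin tool, then stimulated with TGF-beta at 500 pg/mL final for 18 h before per-cell GFP fluorescence imaging.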
* hit, by the source's call; i = inactive; ? = inconclusive; . = not tested or not shown; ! = not confirmed by another sample. Most compounds without a hit are left out; they make up all but 2.6% or so of the library. Unless noted, the call rests on the fitted dose curve; in most records, active means well fitted curve in the direction sought with a large enough effect; inconclusive means small, poorly fitted or top-dose-only effect, or another doubt; inactive means no such curve, though single readings can be large; an effect the other way counts as inactive or inconclusive.

SMILES	S2 tox	HepG2 viability	ATXN2 expr inh	Giardia killer	uPA generation	TGFb inhibitor
O=C(Oc1cccc2c(O)cccc12)c1ccccc1	?	-115.8%	-21.0%	2.7	-4.1%	14.1µM*
CC(c1nnnn1C(C)(C)C)N(Cc1cccnc1)Cc1ccccc1Cl (stereo not drawn)	i	-28.0%	-9.8%	6.1	1.7%	3.0%
CC(C)CN=C(NS(=O)(=O)c1ccccc1)C(Cl)(Cl)Cl	?	11.2µM*	?	-11.5	-11.6%	?
Cc1ccc(F)c([C@H]2C3C=CCC(c4ccccc4)C3C(=O)N2Cc2ccccc2)c1 (stereo partly drawn)	?	-48.0%	-20.8%	3.6	?	17.8µM*
COCCNC(=O)c1onc(CSc2cccc(OC)c2)c1C(=O)NCCOC	i	1µM*	-1.6%	3.3	0.9%	-5.9%
O=C(Cn1cc(S(=O)(=O)Cc2ccccc2Cl)c2ccccc21)Nc1cccc(C(F)(F)F)c1	.	15.8µM*	.	.	.	?
COc1cc(CNCCN2CCOCC2)ccc1OCc1ccc(Cl)cc1Cl	.	-100.9%	?	5.0	3.3%	20µM*
Cn1nc([N+](=O)[O-])c(C(C#N)c2ccccn2)c(Cl)c1=O (stereo not drawn)	?	12.6µM*	.	-26.9	?	?
N#C/C(=C\c1c(Cl)cccc1Cl)c1nc2ccccc2[nH]1	i	-14.4%	1.4%	28.3	-0.9%	0.0%
CC1CCN(C(=O)CCCC(=O)N2CCC(C)CC2)CC1	i	2.8%	11.2%	4.3	?	0.4%
COc1ccc2[nH]cc(C(=O)CNc3nccs3)c2c1	.	3.8%	.	.	.	2.3%
CC(=O)c1cccc(NC(=O)C2CCN(c3ncnc4c3nc3n4CCCCC3)CC2)c1	.	-25.1%	.	.	.	17.8µM*
C[C@H](CO)N1C[C@H](C)[C@@H](CN(C)Cc2ccc(C(=O)O)cc2)Oc2c(NC(=O)C3CC3)cccc2C1=O	i	5.8%	2.9%	-22.4	11.5%	-4.8%
O=C(NCc1nc2ccccc2[nH]1)C1=C[C@H](c2ccc(Br)cc2)C[C@H](OCc2ccc(CO)cc2)O1	?	0.4%	-18.2%	4.4	-9.9%	-8.8%
OC(CN1c2ccccc2Sc2ccccc21)Cn1nnc2ccccc21 (stereo not drawn)	?	17.8µM*	-10.7%	-7.1	2.0%	0.0%
CCOC(=O)C1CCCCN1C(=O)c1cnn(-c2nccc(-c3cc(C)sc3C)n2)c1C1CC1 (stereo not drawn)	i	.	.	.	.	.
Brc1ccc(/C=C2\C=Cc3ccccc32)cc1	.	-32.7%	.	.	.	-7.1%
N#CCN(C(=O)CSc1nnc(C2CC2)n1C1CC1)c1ccccc1	i	1.1%	.	.	.	-3.5%
COc1ccc(-c2ccc3[nH]c4c(c3c2)CCN2C[C@@H]([C@H](C)O)[C@@H](N(C)C(=O)Nc3cc(Cl)cc(Cl)c3)C[C@@H]42)cc1	.	-63.2%	-0.5%	.	.	?
O=C1CC(C(=O)N2CCCC(c3nc(-c4ccncc4)ncc3-c3ccccc3)C2)C2(CCCCC2)O1 (stereo not drawn)	i	.	.	.	.	.
CCOC(=O)C1=C(O)/C(=C/c2cn(CC(=O)NCC3CCCO3)c3ccccc23)SC1=Nc1ccc(C)cc1 (stereo not drawn)	?	-29.9%	10µM*	4.4	1.4%	36.8%
CCN1/C(=C/c2ccc3cc(C)ccc3[n+]2C)Sc2ccc3sccc3c21	.	-28.8%	.	4.6	10µM*	-20.6%
COc1cccc(C(=O)N/N=C(/c2ccccc2)c2ccccn2)c1	10µM*	-32.7%	3.98µM*	4.0	10.7%	?
CCc1ccc(Nc2cc(C(=O)NCCCN3CCOCC3)c3ccccc3n2)cc1	?	7.08µM*	-30.6%	8.0	-2.4%	-4.9%
COc1cc(N)ccc1NC(=O)c1cc2ccccc2o1	i	-4.3%	.	20.0	-18.1%	16.2%
SMILES	S2 tox	HepG2 viability	ATXN2 expr inh	Giardia killer	uPA generation	TGFb inhibitor
CC(NC(=O)c1ccc(Cl)c(Cl)c1)c1ccc(-c2ccccc2)cc1 (stereo not drawn)	i	12.9%	.	-3.9	-7.7%	22.5%
CCCCn1cnc2cc(NCc3ccc(OCC)cc3)ccc21	i	-34.1%	8.4%	.	.	10µM*
Clc1cccc(N2CCN(c3ncnc4c3nc3n4CCCCC3)CC2)c1	.	-46.8%	17.8µM*	.	.	?
CCn1c(/C=C/c2c(C)n(CC)c3ccccc23)nc2ccccc2c1=O	?	24.9%	1.7%	14.4	5.7%	14.6%
Cn1ccc2c(-c3ccc(C(C)(C)C)cc3)cc3c(c21)C1CCC3O1 (stereo not drawn)	i	-39.2%	51.9%	.	.	11.2µM*
N#C/C(=C\c1ccc(O)c(O)c1)C(=O)N1CCc2ccccc21	i	-39.7%	6.3%	-13.5	3.55µM*	-13.6%
O=C(C[N+]1(CCO)CCOCC1)c1cccc2ccccc12	.	1.0%	.	.	.	-4.2%
CC(=O)Nc1ccc(CNc2nc(NC(C)C)nc3cc(-c4ccccc4)sc23)cc1	?	-112.5%	22.4µM*	.	.	?
Cn1c(=O)c2c(nc(CN3CCc4ccccc4C3)n2Cc2cccc(Cl)c2)n(C)c1=O	?	-16.0%	-24.3%	-3.8	7.94µM*	?
COc1ccc(OC)c(-c2ccnc(-n3ncc(C(=O)N4CCN(CCO)CC4)c3C3CC3)n2)c1	i	.	.	.	.	.
O=c1cc(O)c2c([nH]1)CCC2	.	-3.7%	.	.	.	13.5%
CCOc1cc(CNC(=O)Cn2c(-c3cccs3)cc3cc(F)ccc32)ccc1OC	?	-0.9%	-15.5%	.	.	?
O=S(=O)(c1cccc2ccccc12)N1CCCCC1	i	7.4%	-6.1%	3.6	-2.5%	10.5%
Cc1c(C(=O)OCCOC(C)C)[nH]c2c1C(=O)CC(c1ccco1)C2 (stereo not drawn)	?	-19.9%	-17.2%	-7.7	?	?
Oc1ccccc1C1C=C(c2ccc3c(c2)OCO3)NC(c2cccc(F)c2)N1 (stereo not drawn)	.	17.8µM*	.	-19.1	.	?
C[C@H]1C[C@H]2[C@@H]3CCC4=CC(=O)C=C[C@]4(C)[C@@]3(F)[C@@H](O)C[C@]2(C)[C@@]1(O)C(=O)CCl	i	.	.	.	.	.
CN1CCCC(n2nc(Cc3ccc(Cl)cc3)c3ccccc3c2=O)CC1 (stereo not drawn)	31.6µM*!	-40.9%	35.5µM*!	35.8	?	-1.5%
COc1ccc(Nc2cc(C(=O)NCCCN(C)C3CCCCC3)c3ccccc3n2)c(OC)c1	31.6µM*	-75.3%	-36.5%	.	.	?
Cc1ccc(CNC(=O)c2cnc(N3CCCCC3)c3ccccc23)cc1	.	0.6%	.	.	.	11.2µM*
COc1ccc(OC)c(CN2CCOc3ccc(C(O)c4cccnc4)cc3C2)c1 (stereo not drawn)	i	.	.	.	.	.
O=C(NCc1cccnc1)c1cc(-c2ccccc2)on1	i	-20.5%	2.3%	-5.3	-20.5%	-15.3%
CC(C)N1CCN(c2ccc(OC[C@H]3CO[C@](Cn4cncn4)(c4ccc(Cl)cc4Cl)O3)cc2)CC1	?	12.6µM*	?	2.9	-2.5%	?
CCOc1cc(C2Sc3ccccc3NC3=C2C(=O)c2ccccc23)ccc1O (stereo not drawn)	31.6µM*	-34.8%	?	.	.	-32.9%
CC(C)CN(CC(C)C)S(=O)(=O)c1ccc(C(=O)Nc2sc3c(c2C(N)=O)CCN(C(C)C)C3)cc1	.	11.2µM*	?	.	.	136.0%
Cc1c(C)c2c(C)nn(-c3ccccc3)c2[nH]c1=O	i	-1.9%	10.4%	-9.5	-2.9%	-8.0%
